Compound activity as filed in PubChem.
Shown are actives, neighbours in structure and some others; about 6.2% of the full set was active somewhere.
NR3A LBD binder – modulators (binders) of human NR3A ligand-binding domain; NR3A LBD differential scanning fluorimetry, Tm shift; 0% = protein alone, 100% = glycine-bound protein; Tm shift relative to glycine control, % at 25 µM; actives 2.5% (n = 340,000); AID 1259313;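 active = melting temperature shift of at least 10% of the positive control shift, at one fixed dose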
Cardio protect – modulators protecting cardiomyocytes from myocardial damage | H9c2 cardiomyocytes, H2O2 injury protection, ATPLite, 2 h | protection from H2O2 cell death, % at 20 µM | actives 0.63% (n = 360,000);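 active = compounds giving at least 50% protection of heart cells from peroxide-induced death in the single-dose screen, raw or plate-pattern-corrected value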
Mot1-301 SUMO – blocks SUMOylation pathway, rescuing yeast Mot1-301 growth. S. cerevisiae Mot1-301 growth rescue, ATP luminescence, 38.5C; percent above DMSO median, 100 means doubled. growth rescue, % at 18.8 µM. actives 1% (n = 320,000). AID 2716;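 active = every valid replicate shows activation above 250% relative to neutral control wells; inactive = the rest, any valid replicate at or below 250%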
AHR activator – activators of human aryl hydrocarbon receptor. P35869. AHR-responsive luciferase reporter cells, luminescence. activation, % at 5 µM. actives 2.5% (n = 320,000). AID 2796; in the data active = activation above about 47%
Target sequence (P35869 whole entry, looked up): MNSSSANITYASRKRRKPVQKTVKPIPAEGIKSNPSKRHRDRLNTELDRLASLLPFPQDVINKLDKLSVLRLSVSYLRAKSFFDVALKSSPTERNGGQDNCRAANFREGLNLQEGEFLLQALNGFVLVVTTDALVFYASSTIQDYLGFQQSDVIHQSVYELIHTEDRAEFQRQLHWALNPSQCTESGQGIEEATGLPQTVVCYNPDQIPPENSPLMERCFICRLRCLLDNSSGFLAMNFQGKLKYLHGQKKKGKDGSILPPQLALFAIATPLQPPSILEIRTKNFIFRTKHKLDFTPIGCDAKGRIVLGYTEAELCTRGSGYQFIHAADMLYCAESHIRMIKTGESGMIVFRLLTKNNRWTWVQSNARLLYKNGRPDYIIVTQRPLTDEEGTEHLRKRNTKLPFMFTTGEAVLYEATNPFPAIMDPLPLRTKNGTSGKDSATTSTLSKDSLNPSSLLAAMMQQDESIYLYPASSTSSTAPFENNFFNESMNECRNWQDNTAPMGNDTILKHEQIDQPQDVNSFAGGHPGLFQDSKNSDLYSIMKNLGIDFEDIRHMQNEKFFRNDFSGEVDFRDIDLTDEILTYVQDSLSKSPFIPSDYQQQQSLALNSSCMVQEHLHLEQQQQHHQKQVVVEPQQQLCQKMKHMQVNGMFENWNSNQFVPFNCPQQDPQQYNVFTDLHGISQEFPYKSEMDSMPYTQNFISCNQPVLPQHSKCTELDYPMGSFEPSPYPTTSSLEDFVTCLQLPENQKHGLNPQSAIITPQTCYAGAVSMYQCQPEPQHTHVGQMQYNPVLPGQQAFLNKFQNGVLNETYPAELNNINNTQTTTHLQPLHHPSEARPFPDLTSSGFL
NTR1 ag – activates human neurotensin receptor 1 | NTR1-U2OS beta-arrestin-GFP spot imaging, agonist mode | activation, % at 20 µM | actives 0.17% (n = 330,000) | AID 493036;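 active = activation at or above 40% of the spot to cytoplasm intensity ratio, with at least 20 cells analyzed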
AI-2 QS mod – modulates the Vibrio harveyi AI-2 quorum sensing system. activity change, % at 7.5 µM. actives 0.4% (n = 300,000). Vibrio harveyi JMH597 AI-2 luminescence/OD600 ratio, 9 h; stronger effect = lower value; strain lacks LuxN and CqsS sensors; 0 = neutral-control median; in the data active = activity change below about -75%, passing the limit was not always enough;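 also: luminescence divided by OD600 gain over 9 h not by final OD600 alone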
A number is an active result; i = inactive; nt = no result given.

SMILES	NR3A LBD binder	Cardio protect	Mot1-301 SUMO	AHR activator	NTR1 ag	AI-2 QS mod
Cc1cccc(-c2cc(C(=O)Nc3sc(C)c(C)c3C(N)=O)c3ccccc3n2)c1	15	i	i	i	i	i
COc1cc2c(cc1NC(=O)/C=C/c1ccccc1)oc1ccccc12	20	i	i	i	i	i
Cc1ccc(C(=O)NCCN2CCOCC2)cc1	i	i	i	i	i	i
Cc1cccc(S(=O)(=O)NC(=O)C2(C)CCN2C(=O)CCC2CCCC2)c1 (centres undefined)	nt	i	nt	nt	nt	nt
Fc1ccccc1N1CCN(Cc2nc(-c3ccc(Cl)cc3Cl)no2)CC1	20	i	i	i	i	nt
O=C(Cc1cccc(NC(=O)C2CCN(C(=O)CCc3ccccc3)CC2)c1)Nc1cccc(C(=O)N2CCCCC2)c1	i	i	nt	nt	nt	nt
Cc1ccc2nc(SC(C)C(=O)N3CCOCC3)[nH]c2c1 (centres undefined)	i	i	i	49.7	i	i
COc1ccc(C(=O)C(=O)c2ccc(OCCO)cc2)cc1	i	i	i	i	i	i
COc1ccc(C(=O)NCC(=O)OCC(=O)N2N=C(c3ccc(Cl)cc3)CC2c2ccco2)cc1OC (centres undefined)	11	i	i	i	i	i
Cc1ccc2oc(-c3ccc(NC(=O)c4ccncc4)cc3O)nc2c1	33	i	i	i	i	i
COc1cc(NC(=O)CSc2c3c(nc4ccccc24)CCC3)cc(OC)c1OC	13	i	i	i	i	i
Oc1cc(O)cc(-c2cc3ccc(O)cc3o2)c1	16.1	i	i	i	i	i
Cc1cccc(C)c1NC(=O)C1(C)CCC(=O)N1C1CC1 (centres undefined)	nt	i	nt	nt	nt	nt
C=CCn1c(SCC(=O)c2ccc(O)c(O)c2)nnc1-c1ccc(C)cc1	i	62	i	i	i	nt
Cc1c(Cl)cccc1NC(=S)NCc1ccco1	i	i	i	i	i	i
CC(=O)Nc1ccc(NC(=O)c2ccc(COc3ccccc3)cc2)cc1	10.4	i	i	i	i	nt
O=C(NCC(O)c1ccc2ccccc2c1)c1c(F)cccc1F (centres undefined)	i	i	i	i	i	-75.4
CCCCN(C(=O)c1cccc(S(=O)(=O)N2CCN(C)CC2)c1)c1c(N)n(CCC)c(=O)[nH]c1=O	i	i	i	i	i	i
Cc1ccc(C2(C(=O)N3CCC(n4nc(-c5ccccc5)oc4=O)CC3)CC2)cc1	i	i	i	i	i	i
CCCOC1CCCN(C(=O)c2ccc3oc(C(C)C)nc3c2)C1 (centres undefined)	i	i	i	i	i	i
Cc1ccc(NC(=O)c2ncn(CC(=O)NCC(C)c3ccccc3)n2)cc1C (centres undefined)	i	i	nt	nt	i	nt
CCn1c(SCC(=O)Nc2ccc(NC(C)=O)cc2)nc2c([nH]c3ccccc32)c1=O	12	i	i	i	i	i
Cc1ccc2nc(-c3cccc(Br)c3)cc(C(=O)NC3CC3)c2c1	13	i	i	i	i	i
COc1ccccc1CNC(=O)CNC(=O)N1CC(=O)Nc2ccccc21	i	i	i	i	i	i
CCOC(=O)Cc1csc(NC(=O)Nc2ccc(C)cc2)n1	14	i	i	i	i	i
SMILES	NR3A LBD binder	Cardio protect	Mot1-301 SUMO	AHR activator	NTR1 ag	AI-2 QS mod
CCCc1nnc(NC(=S)Nc2ccccc2)s1	i	i	i	i	i	i
Cc1ccc(CNC(=O)Cn2ccc3cc(S(=O)(=O)N4CCCC4)ccc32)o1	i	i	i	i	i	i
CCOc1ccccc1C(=O)OCC(=O)Nc1cc(S(=O)(=O)N2CCOCC2)ccc1C	i	i	nt	i	i	nt
CCc1nn(C)c(-c2n[nH]c(=S)n2N)c1Cl	i	i	i	i	i	i
CC(=O)Nc1ccc(-n2cc(-c3ccccc3)[nH]c2=S)cc1	i	i	i	i	i	i
COC(=O)c1cc(OC)c(OC)cc1NC(=O)c1ccc(C)o1	i	50	i	i	i	i
O=C(O)CSc1cc(NS(=O)(=O)c2ccc(Br)cc2)c2ccccc2c1O	i	i	i	48.8	nt	i
